In ChEMBL document CHEMBL3988442, “University of Dundee, Small-Polar-MMV Screening Library” (2021):
The whole screen tested about 48,000 compounds, of which about 13,000 (27%) showed an effect of 50% or more. The list shows a part of the results.

What follows are compounds tested on Wolbachia pipientis (assay: Anti-Wolbachia Cell-Based Screen). Conditions: 5 µM.
Format: functional
Set-up: scale not given: in the data most compounds retested in dose-response had high values

Row | SMILES | Percent Effect [%]
1 | CCN(CC)C(=O)c1nnn(Cc2ccccc2)c1OC | 4.418
2 | CCNC(=O)C(C)NC(=O)Nc1ccccc1SCC (stereo not given) | -19.41
3 | CN(Cc1ccccc1OC(F)(F)F)C(=O)C1CC1 | 0.731
4 | Cc1ccc(C#N)c(N2CCC3(CCC(=O)N(CC(N)=O)C3)CC2)n1 | -13.92
5 | Cn1ncc(N2CCOC(CCNC(=O)CO)C2)cc1=O (stereo not given) | 110.6
6 | Cc1nc(NCc2nccn2C)cc(C2COCCN2)n1 (stereo not given) | 145.4
7 | Cc1cc2cccc(C(=O)N3CCOC4(CNCCOC4)C3)c2o1 (stereo not given) | -17.55
8 | Cc1ccc(S(=O)(=O)N(C)Cc2cnccn2)cc1N(C)C | -3.361
9 | Cc1cc(S(=O)(=O)N2CCCN3CCCC3C2)ccc1F (stereo not given) | -4.296
10 | Cc1ccc(-c2cnnc(NCC3(N4CCOCC4)CCCC3)n2)o1 | 10.34
11 | O=C(CN1CCCC1COc1ccccc1)NCc1ccccn1 (stereo not given) | 90.25
12 | O=C1CC[C@H]2CN(c3ncccc3F)CC[C@H]2N1CCc1ccccc1 | 4.939
13 | CC(C)OCCOCc1cccc(NC(=O)NCC(=O)N(C)C)c1 | -22.62
14 | CC(OCC(F)(F)F)C(=O)NCc1ccc(-n2cncn2)nc1 (stereo not given) | 6.097
15 | CNC(=O)c1cccc(NC(=O)NCc2ccccc2)c1C | 3.946
16 | COCCc1noc(CNC2CCSC2)n1 (stereo not given) | 7.087
17 | COc1ccnc(N2CCN(C(C)c3nc(C)no3)CC2)n1 (stereo not given) | -3.819
18 | CCn1nc2c(cc1=O)CN(Cc1nc(-c3ccoc3)no1)CC2 | -3.016
19 | CCCc1nc(CN(CC)C(=O)c2onc3ccccc23)no1 | 89.45
20 | O=C(c1ccccc1)N1C[C@@H]2CC[C@H](C1)N(C(=O)CN1CCOCC1)C2 | -9.595
21 | CCOCCCNC(=O)N(C)Cc1ccc(SC)c(OC)c1 | 10.44
22 | Cc1cc(C)c(C)c(OCCCNC(=O)NC(C)c2nncn2C)c1 (stereo not given) | 4.914
23 | CCOCC(=O)N1CCC2(CC1)COCCN2CCOC.O=C(O)C(F)(F)F | 1.249
24 | CCCn1ncc(-c2ccnc(N[C@@H]3C[C@@H]4CC[C@H]3C4)n2)c1C | -16.18
25 | CCNC(=O)[C@@H]1C[C@H](N)CN1C(=O)CCc1ccc(C)c(C)c1 | -20.38
26 | O=C(CN1CCCc2sccc2C1=O)NC1CCc2nccn2C1 (stereo not given) | 7.867
27 | O=C(NCc1cc[nH]n1)N1CCCCC(N2CCCC2)C1 (stereo not given) | 0.854

Row | SMILES | Percent Effect [%]
28 | Cc1c(C(=O)N2CCC2(C)C)nnn1-c1cccc2cccnc12 | 0.9445
29 | CCN(c1ccc(C(=O)NCc2ccnc(C)n2)cc1)C(C)C | -16.63
30 | Cc1cccc(CN2C[C@@H]3CN(C(=O)c4ccsc4)C[C@@H]3C2=O)n1.O=C(O)C(F)(F)F | -3.63
31 | CCN(Cc1ccc2c(c1)OCO2)Cc1nc(C)no1 | 5.817
32 | O=C(Cc1ccsc1)N1CCCC(c2cc(C(F)F)n3ncnc3n2)C1 (stereo not given) | 112.3
33 | CN(C)CCN1CCC(CNCc2c[nH]nc2C(C)(C)C)CC1 | 106
34 | Cc1ccc(C(=O)N2CCC(c3noc(-c4cccnc4)n3)CC2)cn1 | 104.3
35 | COc1nc(C)c(C(=O)N2CCN(c3ncccc3C)CC2)s1 | -23.23
36 | O=C(CN1CCCC(Cn2cncn2)C1)NCCOc1ccccc1 (stereo not given) | -8.945
37 | Cc1ccc(C(=O)N2CCCN(Cc3cscn3)CC2)o1 | 108
38 | CC(C)N(CC(N)=O)CC(=O)N(C1=CCCCC1)C1CC1 | -0.3485
39 | O=C(NC1CC1)c1nc2c(s1)CCCN2c1ccccc1 | 3.118
40 | O=C(CN1CCCCC1Cn1cncn1)NCCOc1ccccc1 (stereo not given) | 140
41 | Cc1cc(N2CCCN(C(=O)Cc3ccc(O)c(Cl)c3)CC2)ccn1 | 6.362
42 | O=C(C[S+]([O-])Cc1ccc(F)cc1Cl)NC1CCCC1 (stereo not given) | 9.339
43 | CC(=O)N1CC(C)CN(C(=O)c2cccnc2C)c2ccccc21 (stereo not given) | 91.16
44 | Nc1cc(C(=O)N2CCOC(Cc3cccc(C(F)(F)F)c3)C2)ccn1 (stereo not given) | -0.1683
45 | Cc1cc(C(=O)N2CC[C@H]3[C@H]2CCN3S(C)(=O)=O)c(C)o1 | 109.3
46 | CC(C)NC(=O)C1CCN(C(C)C(=O)N2CCc3sccc3C2)CC1 (stereo not given) | -8.464
47 | O=C(NCCCn1cccn1)C1CCC(=O)N(CC2CCCCC2)C1 (stereo not given) | -8.272
48 | CCO[C@@H]1CCN(C(=O)c2ccnnc2)[C@@H]1Cc1cnn(C)c1 | -9.757
49 | NC(=O)C1CN(C(=O)Nc2ccccc2SC(F)(F)F)CCO1 (stereo not given) | -3.203
50 | O=C(O)C(F)(F)F.O=C([C@@H]1CC[C@@H]2[C@@H](CCN2Cc2cccs2)O1)N1CCCCO1 | -2.602
51 | CS(=O)(=O)c1ccc(O[C@H]2COCCN(Cc3ccncc3)C2)cc1 | 8.188
52 | CC(C)(C)c1cc(NC(=O)CN(Cc2cccs2)Cc2cccs2)on1 | 32.93
53 | Cc1ncccc1O[C@H]1CCN(C(=O)c2cccs2)CC[C@@H]1O | -0.5375
54 | Cc1ncc(CN(C)C(=O)c2ccc3c(c2O)OC(C)(C)C3)s1 | -9.378

Row | SMILES | Percent Effect [%]
55 | CN(C)Cc1nc(C(C)(C)NC(=O)C2CC(=O)N(CC3CC3)C2)no1 (stereo not given) | -8.829
56 | CCOCC1c2c(cnn2C)CCN1C(=O)c1ccncn1.O=C(O)C(F)(F)F (stereo not given) | -13.88
57 | O=C(c1cnc(-c2ccco2)s1)N1CCCC1Cn1cccn1 (stereo not given) | -5.367
58 | Cl.Cl.O=C(NCc1cncc2c1CCN(Cc1ccccc1)C2)C1CC1 | 12.37
59 | CCCS(=O)(=O)NC(=O)c1cc(C)n(-c2ccccc2)n1 | 6.254
60 | COC(=O)C1CCCCN1Cc1cccc(C(=O)NCc2ccco2)c1 (stereo not given) | 0.7191
61 | Cc1ccccc1-c1cc(NC(=O)NC2CC2)n(CCO)n1 | -65.06
62 | Cc1cnn(C2CCCN(C(=O)CCCNc3ncccn3)C2)c1 (stereo not given) | 0.4653
63 | Cc1ccc(CN2CCCC23Cc2ccccc2CNC3=O)cc1 (stereo not given) | 128.7
64 | O[C@H]1COCCN(Cc2cccc(C(F)(F)F)c2)C1 | 1.348
65 | Cc1cnn(CC2CCCN2C(=O)c2sccc2-n2cnnn2)c1 (stereo not given) | 107.4
66 | CS(=O)(=O)N1CCc2sc(C(=O)NCc3ccccc3)cc21 | 99.89
67 | O=C(NC[C@H]1OC[C@@H](NCc2ccccn2)[C@@H]1O)c1ccncc1 | -10.69
68 | COCc1cn(C2CCN(C(=O)c3ccc(F)c(C)c3)CC2)nn1 | 14.23
69 | Cn1cnnc1-c1cncc(NCc2cccc3c2OC(C)(C)C3)c1 | -16.61
70 | CSC1(CNC(=O)c2cccc(-n3cccn3)c2)CCOCC1 | 126.6
71 | CC(=O)N1CCC(c2nccnc2Oc2ccccc2)CC1 | -11.76
72 | Cc1nc(CCNC(=O)C2CC(=O)N(C(C)C)C2)sc1C (stereo not given) | -29.36
73 | OCCn1ncc2c1CN(CC1CCOc3ccccc3C1)C2 (stereo not given) | 4.778
74 | O=C(NC1CC1)N1CCc2ncnc(-c3ccncc3)c2CC1.O=C(O)C(F)(F)F | -17.44
75 | CCCOc1ccc2c(c1)OCC(C(=O)NC(C)Cn1cccn1)=C2 (stereo not given) | 18.55
76 | CCOCCN1CCN(c2ccc(C#N)cn2)CC1CC (stereo not given) | 137.2
77 | CN1CC2(COCCN(c3ncccn3)C2)OCC1=O (stereo not given) | -2.048
78 | Cc1cnn(CC2CCCN2C(=O)c2ccc(C(N)=O)cn2)c1 (stereo not given) | -6.228
79 | OC1(CNc2ccc(Br)cn2)CCSCC1 | 5.842
80 | COCC1CC2(CCN(Cc3nc(C)cs3)CC2)CO1 (stereo not given) | 102
81 | CNS(=O)(=O)c1cccc(C(C)NCc2ccc(F)cc2F)c1 (stereo not given) | 0.5272

Row | SMILES | Percent Effect [%]
82 | CCCn1[nH]cc/c1=N\C(=O)CN1CCc2c(nc(C3CC3)n2C)C1 | 122.4
83 | CC(Cc1cccnc1)Nc1ncnc2cccc(F)c12 (stereo not given) | -13.17
84 | Fc1cccc(CN2CCC3(CCCN3c3ncccn3)CC2)c1.O=C(O)C(F)(F)F | 103.6
85 | NC(=O)NC(=O)CCSc1ccccc1Cl | -10.1
86 | COCc1nc(N2CC[C@H](N(C)C)C2)c2cnn(C)c2n1 | 102.3
87 | OC1(CN2CCCC2)CCCN(Cc2cnc(-c3ccco3)nc2)C1 (stereo not given) | -19.31
88 | CCc1ccc(C(=O)N2CC[C@H](Oc3cccnc3C)[C@@H](O)CC2)cc1 | 61.09
89 | OCC(O)CSCc1cn(-c2ccc(F)c(Cl)c2)nn1 (stereo not given) | 1.714
90 | O=C(O)C(F)(F)F.c1ccc(N2CCC3(CCCN(c4ncccn4)C3)C2)nc1 (stereo not given) | 93.44
91 | O=C(O)C(F)(F)F.O=C(O)C(F)(F)F.O=C1CC(c2ccncc2)C2(CCN(CC3CC3)CC2)N1 (stereo not given) | 90.78
92 | O=C(c1cccnc1)N1CCN(c2ccnc3ccsc23)CC1 | -5.057
93 | CN(CCOc1cccc(CNC(=O)C2CC2)c1)C1CCOCC1 | -18.9
94 | CN(Cc1cnccn1)C(=O)c1ccc(CSc2nnc[nH]2)o1 | -27.79
95 | CN1CC(=O)N(C2CCNC2)Cc2c(NC3CCCC3)ncnc21 (stereo not given) | 104.3
96 | CC(C)c1nc(CN2CCCC2Cn2cccn2)no1 (stereo not given) | 118.9
97 | Cc1cc2cc(C(=O)N[C@@H]3CC[C@@H](N4CCOCC4)[C@@H]3O)ccc2o1 | -19.97
98 | CCn1cc(S(=O)(=O)NC(CO)Cc2c[nH]c3ccccc23)cn1 (stereo not given) | -10.13
99 | CCc1ccc(O)c(C(=O)NC2CCN(S(=O)(=O)CC)CC2)c1 | -4.06
100 | N#Cc1cccc(CN2C[C@@H](F)[C@@H](OCc3nc4ccccc4[nH]3)C2)c1 | 3.783
101 | CCc1nc(C2CCCN2C(=O)CCc2ccc3c(c2)OCO3)no1 (stereo not given) | -10.43
102 | CN(C)C(=O)N1CCN(CCCOc2ccccc2)[C@H]2CS(=O)(=O)C[C@H]21 | -34.84
103 | CC(C)NC(=O)CN(C)C1CCN(c2cnc3ccccc3n2)CC1 | -13.33
104 | CCc1cnc2c(c1NCc1ccc(OC)cc1)c(=O)n(C)c(=O)n2C | 121.6
105 | O=C(c1cnc(-c2ccccn2)s1)N1CCCC(n2cccn2)C1 (stereo not given) | 116.5
